Growth data for nine compounds are collected here from PubChem BioAssay (NCI).

What all share (assay): NCI-60 one-dose screen, 48 h (100 = growth as untreated, 0 = no growth, -100 = all killed)
The subject of assay [1] is HCT-15 colon. The settings on record: 10 µM unless noted.
For assay [2], the system named is HT29 colon. The settings on record: 10 µM unless noted.
The test system of assay [3] is SNB-75 CNS. The settings on record: 10 µM unless noted.
The test system of assay [4] is SNB-19 CNS. The settings on record: 10 µM unless noted.
The test system of assay [5] is U251 CNS. As to conditions: 10 µM unless noted.
In assay [6] the test system is PC-3 prostate. As to conditions: 10 µM unless noted.
In assay [7] the test system is SK-MEL-5 melanoma. As to conditions: 10 µM unless noted.
For assay [8], the system named is UACC-62 melanoma. As to conditions: 10 µM unless noted.
Assay [9] relates to SK-MEL-28 melanoma. The settings on record: 10 µM unless noted.
Assay [10] relates to SK-MEL-2 melanoma. The settings on record: 10 µM unless noted.
In assay [11] the test system is EKVX NSCLC. The settings on record: 10 µM unless noted.
Assay [12] concerns UO-31 renal. As to conditions: 10 µM unless noted.
Assay [13] has as its system TK-10 renal. The settings on record: 10 µM unless noted.
The test system of assay [14] is ACHN renal. The settings on record: 10 µM unless noted.
Assay [15] has as its system CAKI-1 renal. As to conditions: 10 µM unless noted.
The test system of assay [16] is A498 renal. The settings on record: 10 µM unless noted.
The subject of assay [17] is CCRF-CEM leukemia. The settings on record: 10 µM unless noted.
The subject of assay [18] is MOLT-4 leukemia. The settings on record: 10 µM unless noted.
Assay [19] deals with SN12C renal. The settings on record: 10 µM unless noted.
In assay [20] the test system is LOX IMVI melanoma. The settings on record: 10 µM.

The panel holds about 83,000 compounds, 20% with a hit somewhere; the sample as a whole holds those more often.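 Assay: single dose, 48 h. Readout: percent growth (0 = no net growth; negative = cell death). Active: <10.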 A number with no mark means an inactive call. The source made the active and inactive calls.

For the compound `N#Cc1c(-c2ccc(Cl)cc2)nc2n[nH]c(-c3ccc(Cl)cc3)c2c1-c1ccc(C(F)(F)F)cc1`, the growth is -47.2% (active) in assay [1]; 0.823% (active) in [2]; -17.5% (active) in assay [3]; 11.3% in assay [4]; -33.6% (active) in assay [5]; 8.27% (active) in assay [6]. In addition, the growth is -84% (active) in assay [7]; -58.6% (active) in assay [8]; 1.54% (active) in assay [9]; -66.9% (active) in assay [10]; -10.5% (active) in assay [11]; -1.42% (active) in assay [12]. Moreover, the growth was 15.9% in [13]; 2.15% (active) in assay [14]; -20.1% (active) in [15]; 50.5% in [16]; -7.76% (active) in assay [17]; 12.8% in assay [18].
As for `Cc1ccc2c(N)c(C(=O)Nc3ccc(OC(F)(F)F)cc3)sc2n1`, the growth was 61% in assay [1]; 75.2% in assay [2]; 91.8% in assay [3]; 79.5% in [4]; 84.6% in assay [5]; 58.4% in assay [6]. For the same compound, the growth in assay [7] is 26%; in assay [8] it was 61.2%; in assay [9] it was 85.5%; in [10] it was 67.4%; in assay [19], 70.2%; in [12], 56.2%. Moreover, the growth in assay [13] is 95.4%; in assay [14] it was 61.2%; in [15] it was 55.8%; in assay [16] it was 119%; in [17], 64.8%; in [18], 63.1%.
For `NS(=O)(=O)c1ccc(-n2cc(-c3cccc(NC(=O)c4cc(C(F)(F)F)cc(C(F)(F)F)c4)c3)nn2)cc1`, the growth is 85.7% in assay [1]; 46.6% in assay [2]; 37.5% in assay [3]; 25% in [4]; 11.7% in [5]; 52% in assay [6]. Further, the growth is 90.5% in assay [7]; 73.8% in assay [8]; 81.5% in [9]; 81.8% in [10]; 74.7% in assay [19]; 102% in [12]. For the same compound, the growth in assay [13] is 72.9%; in [14], 66.1%; in [15], 75.3%; in [16] it was 152%; in [17], 75.4%; in assay [18], 75.1%.
As to `CN1CCc2c(sc3ncnc(N/N=C/c4ccc(Cl)cc4Cl)c23)C1`, the growth in assay [1] is 10.2%; in assay [2], -88.4% (active); in assay [3], -50.4% (active); in [4] it was 26.8%; in assay [5], 2.63% (active); in [6], 25.3%. Besides, the growth in assay [7] is -89.2% (active); in [8] it was -79.9% (active); in assay [9], -33.1% (active); in assay [10], 9% (active); in assay [11], 33.1%; in assay [19] it was -32.8% (active). In addition, the growth in assay [12] was -95.7% (active); in assay [14] it was -66.6% (active); in [15] it was -61.6% (active); in [16], 28.5%; in [18], 1.96% (active).
For the compound `COc1ccc(NC(=O)Cn2c(/C=C/c3cccc([N+](=O)[O-])c3)nc3ccccc3c2=O)cc1`, the growth is 78.2% in assay [1]; 88% in assay [2]; 1.99% (active) in [3]; 72.9% in assay [4]; 36.1% in [5]; 94% in assay [6]. The growth in assay [8] was 51.5%; in assay [20], 50.8%; in [9], 93.7%; in assay [10] it was 106%; in [11], 87.8%; in assay [19] it was 76.1%. Further, the growth was 22.9% in assay [12]; 72.7% in assay [13]; 20.3% in assay [14]; 49.9% in [15]; 92.8% in assay [16].
In the case of `O=C1N/C(=N\c2nccs2)S/C1=C\C=C/c1ccccc1`, the growth was 28.1% in [1]; 25.5% in assay [2]; 83.5% in [3]; 26.6% in assay [4]; 8.95% (active) in [5]; 46.6% in [6]. For the same compound, the growth in [8] is -24% (active); in [20] it was 28.3%; in assay [9], 18%; in assay [10], 37.7%; in assay [11], 27.5%; in assay [19], 39.2%. Further, the growth in [12] is 25.5%; in assay [13] it was 34.5%; in assay [14], 23.5%; in [15], 35.1%; in [16], 57.2%.
Consider `N#Cc1c(-c2ccc(Cl)cc2)nc2n[nH]c(-c3ccc(Cl)cc3)c2c1-c1cccs1`, for which the growth is 41.9% in assay [1]; 47% in assay [2]; 77.5% in assay [3]; 75.1% in assay [4]; 58.6% in assay [5]; 34.3% in [6]. For the same compound, the growth is 40.8% in assay [7]; 60.9% in assay [8]; 76.1% in [9]; 58.6% in assay [10]; 45.7% in assay [19]; 35.1% in [12]. The growth is 97.3% in [13]; 62.8% in assay [14]; 105% in assay [16]; 38.1% in [17]; 3.89% (active) in assay [18].
Consider `CC(=O)Nc1cccc(Nc2nc(N[C@H]3CCCc4ccccc43)c3ccccc3n2)c1`, for which the growth in [1] was 97.5%; in assay [2], 104%; in [3], 90.6%; in assay [4], 96.9%; in assay [5], 105%; in assay [6], 115%. Further, the growth was 105% in [7]; 92% in [8]; 104% in assay [9]; 123% in [10]; 98.7% in [11]; 91.8% in assay [12]. For the same compound, the growth was 99.1% in assay [13]; 102% in assay [14]; 89.5% in assay [15]; 105% in assay [16]; 103% in assay [17]; 100% in assay [18].
For `O=C1NC(=O)c2c1c1c3cc(Br)ccc3[nH]c1c1oc3ccc(F)cc3c21`, the growth was 21.5% in assay [1]; 36.4% in assay [2]; -11.6% (active) in assay [3]; -16.9% (active) in assay [4]; -55.5% (active) in assay [5]; -66% (active) in assay [6]. Further, the growth in assay [7] was 2.9% (active); in [8], 0.264% (active); in assay [9], -20.7% (active); in assay [10], -58.3% (active); in assay [19], -39.1% (active); in assay [12], 10.8%. Besides, the growth in [13] is 66.7%; in [14], -72.5% (active); in [15] it was -64.8% (active); in [16], -83.1% (active); in assay [17], 2.94% (active); in [18], -5.4% (active).
